A number with no mark means an inactive call. Results filed as inconclusive are left out. A call without a number means that no potency is given here. Activity calls are given as the source filed them. Unless noted, the call rests on the fitted dose curve; in most records, active means well fitted curve in the direction sought with a large enough effect in the repeat runs; inconclusive means weak or mixed curves; inactive means no such curve, though single readings can be large; an effect the other way counts as inactive or inconclusive.
Experiments:
[1] = qHTS assay to identify small molecule agonists of the hypoxia (HIF-1) signaling pathway - cell viability counter screen (AID 1224844; calls by dose curve; further: nearly all actives have a fitted effect of over 50% in size)
Procedure, shortened: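 Cytotoxicity was measured in parallel with the HRE-driven beta-lactamase readout: after 17 hrs of compound exposure at 37C, HRE-bla ME-180 cells received CellTiter-Glo and luminescence was recorded 30 min later.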

[2] = qHTS assay to identify small molecule agonists of H2AX (AID 1224845; active means well fitted activation curve with a large enough effect in the signal ratio in the repeat runs, not every such curve was filed as active; the % refers to the signal ratio)
Procedure, shortened: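 Wild-type CHO-K1 cells, plated overnight, exposed 3hr at 37C to 15 concentrations (0.76% DMSO final). Lysed, then HTRF anti-pH2AX (S139) cryptate and anti-H2AX-d2 antibodies, 24 hr room temperature; 665/620 nm emission read.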

[3] = qHTS assay to identify small molecule agonists of the hypoxia (HIF-1) signaling pathway (AID 1224846; active means well fitted activation curve with a large enough effect in the signal ratio in the repeat runs, not every such curve was filed as active; the % refers to the signal ratio)
Procedure, shortened: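 Compounds from the Tox21 10K library, dissolved in DMSO, are tested for induction of a hypoxia response element–controlled beta-lactamase reporter in ME-180 cells. Exposure lasts 17 hrs at 37C after a 5 hr settling period, followed by CCF4-AM FRET substrate.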

[4] = qHTS assay to identify small molecule agonists of H2AX - cell viability counter screen (AID 1224847; calls by dose curve; further: nearly all actives have a fitted effect of over 30% in size; further: potency means the concentration at half of the fitted maximal effect)
Procedure, shortened: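 Counter-screen for viability: CellTiter-Glo ATP luminescence read after 3 h compound treatment (15-point titration, 0.76% DMSO final) of CHO-K1 cells at 37C, with 30 min room-temperature reagent incubation.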

[5] = qHTS assay to identify small molecule agonists of the estrogen related receptor (ERR) signaling pathway from Tox21 library (AID 1224849; calls by dose curve; further: nearly all actives have a fitted effect of over 15% in size); conditions: ERR reporter cell line, ONE-Glo luciferase, 18 h; at 92.4 µM (top of the series) unless noted
Procedure, shortened: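 Cells carrying the ERR reporter were plated and allowed to settle for 6 h, exposed to library compounds for 18 h at 37 C, then lysed with ONE-Glo and luminescence measured.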

[6] = qHTS RealTime-Glo MT Cell Viability Assay in HepG2 cells - 24 hour (AID 1224867); further: nearly all actives have a fitted effect of over 50% in size
Procedure, shortened: (§1)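 HepG2 cells (600/well) were dispensed with RealTime-Glo reagents, incubated 5 h at 37 °C, then treated with compounds in DMSO for up to 40 h. Nonlytic NanoLuc luminescence reflecting viable cells was read at each stated time point.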

[7] = qHTS RealTime-Glo MT Cell Viability Assay in HEK293 cells - 32 hour (AID 1224868); further: top concentration of the series differs between compounds; nearly all actives have a fitted effect of over 50% in size
Procedure, shortened: (§2)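 HEK293 cells seeded with NanoLuc/prosubstrate reagent, rested 5 h at 37 C, then dosed and kept at 37 C up to 40 h. Nonlytic real-time luminescence from viable cells read at 0, 8, 16, 24, 32 and 40 h.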

[8] = A CellTox Green Cytotoxicity Assay to monitor cytotoxicity in HEK293 cells - 0 hour (AID 1224869); further: nearly all actives have a fitted effect of over 50% in size
Procedure, shortened: (§3)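 Cells (HEK293, 600/well) and dye reagent are dispensed together. After 5 h at 37 C, 23 nL compound is pinned in. Plates stay at 37 C for 40 h with fluorescence read at 0h, 8h, 16h, 24h, 32h and 40h.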

[9] = qHTS RealTime-Glo MT Cell Viability Assay in HepG2 cells - 40 hour (AID 1224870); further: nearly all actives have a fitted effect of over 50% in size
Procedure, shortened: (§4)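 HepG2 cells (600/well) mixed with RealTime-Glo MT reagent, settled 5 h at 37 C/5% CO2 before compound addition. Nonlytic NanoLuc luminescence from viable-cell prosubstrate reduction read repeatedly during 40 h treatment at 37 C.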

[10] = A CellTox Green Cytotoxicity Assay to monitor cytotoxicity in HEK293 cells - 40 hour (AID 1224871); further: nearly all actives have a fitted effect of over 45% in size
Procedure, shortened: as §3

[11] = qHTS RealTime-Glo MT Cell Viability Assay in HEK293 cells - 16 hour (AID 1224872)
Procedure, shortened: as §2

[12] = qHTS RealTime-Glo MT Cell Viability Assay in HepG2 cells - 8 hour (AID 1224873); further: nearly all actives have a fitted effect of over 55% in size
Procedure, shortened: as §4

[13] = qHTS RealTime-Glo MT Cell Viability Assay in HEK293 cells - 40 hour (AID 1224874); conditions: RealTime-Glo luminescence; max response: active compounds read low; further: nearly all actives have a fitted effect of over 50% in size
Procedure, shortened: (§5)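 Real-time viability in HEK293: signal arises when living cells convert a prosubstrate for NanoLuc in the medium, so luminescence tracks viable cell number. Compound (23 nL, DMSO) added 5 h post-seeding; kinetic reads at 0–40 h, 37 C.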

[14] = A CellTox Green Cytotoxicity Assay to monitor cytotoxicity in HEK293 cells - 24 hour (AID 1224875); further: nearly all actives have a fitted effect of over 45% in size
Procedure, shortened: as §3

[15] = A CellTox Green Cytotoxicity Assay to monitor cytotoxicity in HepG2 cells - 16 hour (AID 1224876); further: nearly all actives have a fitted effect of over 45% in size
Procedure, shortened: (§6)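 Cells and non-lytic dye reagent are dispensed together (600 HepG2 cells/well) and incubated 5 h before DMSO compound transfer. Kinetic fluorescence is then recorded in the same wells during 40 h at 37 C.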

[16] = qHTS RealTime-Glo MT Cell Viability Assay in HepG2 cells - 32 hour (AID 1224877); further: nearly all actives have a fitted effect of over 55% in size
Procedure, shortened: as §1

[17] = A CellTox Green Cytotoxicity Assay to monitor cytotoxicity in HepG2 cells - 24 hour (AID 1224878); further: nearly all actives have a fitted effect of over 45% in size
Procedure, shortened: as §6

[18] = A CellTox Green Cytotoxicity Assay to monitor cytotoxicity in HepG2 cells - 40 hour (AID 1224879); further: nearly all actives have a fitted effect of over 40% in size
Procedure, shortened: as §6

[19] = qHTS RealTime-Glo MT Cell Viability Assay in HEK293 cells - 0 hour (AID 1224880)
Procedure, shortened: as §5

[20] = qHTS assay to identify small molecule antagonists of the estrogen related receptor (ERR) signaling pathway from Tox21 library (AID 1224848); further: nearly all actives have a fitted effect of over 50% in size
Procedure, shortened: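 Quantitative high-throughput format: ERR reporter cells (2,000/well) pre-incubated 6 h, treated 18 h at 37 C with compounds in DMSO alongside positive and negative controls, then read by ONE-Glo luminescence.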

CC(=O)OC/C=C/c1ccccc1
Potency [1]: inactive | Potency [2]: inactive | outcome [3]: inactive | Potency [4]: inactive | activity change, positive = activation [5]: 0.279% | Potency [6]: inactive | Potency [7]: inactive | Potency [8]: inactive | Potency [9]: inactive | Potency [10]: inactive | Potency [11]: inactive | Potency [12]: inactive | max response [13]: 5.43% | Potency [14]: inactive | Potency [15]: inactive | Potency [16]: inactive | Potency [17]: inactive | Potency [18]: inactive | Potency [19]: inactive

NCc1ccccc1
Potency [1]: inactive | Potency [2]: inactive | outcome [3]: inactive | Potency [4]: inactive | Potency [20]: inactive | Potency [6]: inactive | Potency [8]: inactive | Potency [9]: inactive | Potency [10]: inactive | Potency [11]: inactive | Potency [12]: inactive | max response [13]: 2.09% | Potency [15]: inactive | Potency [16]: inactive | Potency [17]: inactive | Potency [18]: inactive | Potency [19]: inactive

CCCCCC/C=C/C=O
Potency [1]: inactive | Potency [2]: inactive | outcome [3]: inactive | Potency [4]: inactive | activity change, positive = activation [5]: 2.49% | Potency [6]: inactive | Potency [7]: inactive | Potency [8]: inactive | Potency [9]: inactive | Potency [10]: inactive | Potency [12]: inactive | Potency [15]: inactive | Potency [16]: inactive

CCOc1nc2cccc(C(=O)O)c2n1Cc1ccc(-c2ccccc2-c2nn[nH]n2)cc1
Potency [1]: inactive | Potency [2]: inactive | outcome [3]: inactive | Potency [4]: inactive | activity change, positive = activation [5]: 4.21% [at 42.5 µM] | Potency [6]: inactive | Potency [7]: inactive | Potency [8]: inactive | Potency [9]: inactive | Potency [10]: inactive | Potency [11]: inactive | Potency [12]: inactive | Potency [15]: inactive | Potency [16]: inactive | Potency [17]: inactive | Potency [18]: inactive | Potency [19]: inactive

Cc1ccccn1
Potency [1]: inactive | Potency [2]: inactive | outcome [3]: inactive | Potency [4]: inactive | Potency [20]: inactive | activity change, positive = activation [5]: 1.44% | Potency [6]: inactive | Potency [7]: inactive | Potency [8]: inactive | Potency [10]: inactive | Potency [11]: inactive | Potency [12]: inactive | max response [13]: 4.7% | Potency [14]: inactive | Potency [15]: inactive | Potency [16]: inactive | Potency [17]: inactive | Potency [18]: inactive | Potency [19]: inactive

C=CC[N+]1([C@H]2C[C@H]3[C@@H]4CC[C@H]5C[C@H](OC(C)=O)[C@@H](N6CCCCC6)C[C@]5(C)[C@H]4CC[C@]3(C)[C@H]2OC(=O)CC)CCCCC1
Potency [1]: inactive | Potency [2]: inactive | outcome [3]: inactive | Potency [4]: inactive | activity change, positive = activation [5]: -0.214% [at 42.5 µM] | Potency [6]: inactive | Potency [7]: inactive | Potency [8]: inactive | Potency [9]: inactive | Potency [10]: inactive | Potency [11]: inactive | Potency [12]: inactive | max response [13]: -20.7% | Potency [14]: inactive | Potency [15]: inactive | Potency [16]: inactive | Potency [17]: inactive | Potency [18]: inactive

CCN(CC)CCOC(=O)C1(c2ccccc2)CCCC1
Potency [1]: inactive | Potency [2]: inactive | outcome [3]: inactive | Potency [4]: inactive | Potency [20]: inactive | activity change, positive = activation [5]: 0.628% [at 42.5 µM] | Potency [6]: inactive | Potency [7]: inactive | Potency [8]: inactive | Potency [9]: inactive | Potency [10]: inactive | Potency [11]: inactive | Potency [12]: inactive | max response [13]: -9.49% | Potency [14]: inactive | Potency [15]: inactive | Potency [16]: inactive | Potency [17]: inactive

CCN(CC)C(C)=O
Potency [1]: inactive | Potency [2]: inactive | outcome [3]: inactive | Potency [4]: inactive | activity change, positive = activation [5]: 2.9% | Potency [6]: inactive | Potency [7]: inactive | Potency [8]: inactive | Potency [9]: inactive | Potency [10]: inactive | Potency [11]: inactive | Potency [12]: inactive | Potency [14]: inactive | Potency [15]: inactive | Potency [16]: inactive | Potency [17]: inactive | Potency [18]: inactive

CC(C)NCC(O)c1cc(O)cc(O)c1 (stereo not drawn)
Potency [1]: inactive | Potency [2]: inactive | outcome [3]: inactive | Potency [4]: inactive | Potency [20]: inactive | activity change, positive = activation [5]: 10.5% [at 42.5 µM] | Potency [6]: inactive | Potency [7]: inactive | Potency [8]: inactive | Potency [9]: inactive | Potency [10]: inactive | Potency [11]: inactive | Potency [12]: inactive | Potency [14]: inactive | Potency [15]: inactive | Potency [16]: inactive | Potency [18]: inactive | Potency [19]: inactive

CCCCCCCCN(C)C
Potency [1]: inactive | Potency [2]: inactive | outcome [3]: inactive | Potency [4]: inactive | Potency [20]: inactive | activity change, positive = activation [5]: 2.41% | Potency [6]: inactive | Potency [8]: inactive | Potency [9]: inactive | Potency [10]: inactive | Potency [11]: inactive | Potency [12]: inactive | max response [13]: 16% | Potency [15]: inactive | Potency [16]: inactive | Potency [17]: inactive | Potency [18]: inactive | Potency [19]: inactive

CC(CN)CCCN (stereo not drawn)
Potency [1]: inactive | Potency [2]: inactive | outcome [3]: inactive | Potency [4]: 357 nM (active) | Potency [20]: inactive | activity change, positive = activation [5]: -0.964% | Potency [6]: inactive | Potency [7]: inactive | Potency [8]: inactive | Potency [9]: inactive | Potency [11]: inactive | Potency [12]: inactive | max response [13]: 1.48% | Potency [14]: inactive | Potency [15]: inactive | Potency [16]: inactive | Potency [18]: inactive | Potency [19]: inactive

CC[C@H](C)[C@H](N)C(=O)O
Potency [1]: inactive | Potency [2]: inactive | outcome [3]: inactive | Potency [4]: inactive | Potency [20]: inactive | activity change, positive = activation [5]: 5.77% [at 42.5 µM] | Potency [6]: inactive | Potency [8]: inactive | Potency [11]: inactive | Potency [12]: inactive | Potency [14]: inactive | Potency [15]: inactive | Potency [16]: inactive | Potency [17]: inactive | Potency [18]: inactive | Potency [19]: inactive

From PubChem BioAssay (Tox21)
